Assay in all cases: universal protein binding microarray (PBM); transcription factors of Arabidopsis thaliana; high values mean tight binding
The target of test [1] is T1, GST-ANAC092(1-176) (Arabidopsis thaliana, UniProt Q9FKA0 1-176).
T1 sequence: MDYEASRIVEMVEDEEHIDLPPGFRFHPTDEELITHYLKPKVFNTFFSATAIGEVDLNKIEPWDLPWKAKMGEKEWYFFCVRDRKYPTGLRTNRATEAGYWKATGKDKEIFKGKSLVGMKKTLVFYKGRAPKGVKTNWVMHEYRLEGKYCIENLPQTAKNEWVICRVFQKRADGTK
To be noted: protein: recombinant; tags: GST; chain copies: 2; dsDNA, one strand shown. In outline: (§1)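 Protein amounts were determined by A280 or anti-GST western blot after glutathione–Sepharose 4B purification of GST-tagged proteins induced in cells, with zinc acetate included for zinc-finger proteins. Duplicate runs at 200 to 500 nM final were done on custom all-10-mer Agilent 4 × 180K arrays made double-stranded by primer extension. The normalised enrichment score (E-score) over gapped and ungapped 8-mers is the measure of binding.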

The target in test [2] is GST-NTL6(1-168) (Arabidopsis thaliana, UniProt Q9SCK6 1-168). The note with it: protein: recombinant; tags: GST; chain copies: 2; dsDNA, one strand shown. In outline:
as §1

Test [3] deals with T2, GST-ANAC019 NAC domain (Arabidopsis thaliana, UniProt Q9C932 14-162).
T2 sequence: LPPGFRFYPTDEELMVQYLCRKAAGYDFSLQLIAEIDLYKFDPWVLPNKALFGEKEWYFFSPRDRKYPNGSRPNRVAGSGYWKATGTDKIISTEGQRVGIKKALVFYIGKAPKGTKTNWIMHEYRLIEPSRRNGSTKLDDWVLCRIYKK
The note with it: protein: recombinant; tags: GST; chain copies: 2; dsDNA, one strand shown. In outline: as §1

In test [4] the target is T3, GST-ATAF1 NAC domain (Arabidopsis thaliana, UniProt Q39013 7-158).
T3 sequence: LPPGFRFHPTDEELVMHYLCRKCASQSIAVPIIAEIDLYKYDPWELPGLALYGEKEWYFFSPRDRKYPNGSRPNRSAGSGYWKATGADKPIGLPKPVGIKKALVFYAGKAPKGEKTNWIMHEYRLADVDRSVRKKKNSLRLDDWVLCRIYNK
The note with it: protein: recombinant; tags: GST; chain copies: 2; dsDNA, one strand shown. The essentials:
as §1

Test [5] deals with T4, GST-ANAC092(1-285) full length (Arabidopsis thaliana, UniProt Q9FKA0 1-285).
T4 sequence: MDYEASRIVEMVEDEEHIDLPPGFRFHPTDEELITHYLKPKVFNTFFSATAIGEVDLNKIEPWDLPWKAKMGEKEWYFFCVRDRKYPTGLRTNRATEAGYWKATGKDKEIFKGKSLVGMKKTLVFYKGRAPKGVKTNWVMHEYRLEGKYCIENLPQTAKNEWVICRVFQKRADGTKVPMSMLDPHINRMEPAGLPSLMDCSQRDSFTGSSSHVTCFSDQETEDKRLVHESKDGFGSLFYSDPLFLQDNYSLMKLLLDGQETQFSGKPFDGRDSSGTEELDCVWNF
The note with it: protein: recombinant; tags: GST; chain copies: 2; dsDNA, one strand shown. In outline:
as §1

The target in test [6] is T5, GST-NTL8 NAC domain (Arabidopsis thaliana, UniProt Q9XIN7 14-156).
T5 sequence: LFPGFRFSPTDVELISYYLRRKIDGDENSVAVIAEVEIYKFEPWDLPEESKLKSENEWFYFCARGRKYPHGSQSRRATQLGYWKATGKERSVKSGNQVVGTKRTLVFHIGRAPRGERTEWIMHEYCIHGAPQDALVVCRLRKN
To be noted: protein: recombinant; tags: GST; chain copies: 2; dsDNA, one strand shown. In outline: as §1

For test [7], the target named is T6, GST-SND1(1-203) (Arabidopsis thaliana, UniProt Q9LPI7 1-203).
T6 sequence: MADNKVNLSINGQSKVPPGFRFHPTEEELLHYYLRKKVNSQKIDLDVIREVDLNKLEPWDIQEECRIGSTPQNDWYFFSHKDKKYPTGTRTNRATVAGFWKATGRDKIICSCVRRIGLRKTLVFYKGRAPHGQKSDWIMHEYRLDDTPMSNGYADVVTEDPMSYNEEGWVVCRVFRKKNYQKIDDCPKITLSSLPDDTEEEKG
The note with it: protein: recombinant; tags: GST; chain copies: 2; dsDNA, one strand shown. In outline: as §1

Test [8] deals with GST-WRKY1(266-371) (Arabidopsis thaliana, UniProt Q9SI37 266-371). To be noted: protein: recombinant; tags: GST; dsDNA, one strand shown. In outline: as §1
GST-WRKY1(266-371), sequence (Q9SI37 266-371): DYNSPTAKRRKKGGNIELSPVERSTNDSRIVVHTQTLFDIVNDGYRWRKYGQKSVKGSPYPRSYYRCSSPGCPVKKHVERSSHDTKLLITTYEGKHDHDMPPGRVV
Test [9] has as its target T7, GST-NAP(1-166) (Arabidopsis thaliana, UniProt O49255 1-166).
T7 sequence: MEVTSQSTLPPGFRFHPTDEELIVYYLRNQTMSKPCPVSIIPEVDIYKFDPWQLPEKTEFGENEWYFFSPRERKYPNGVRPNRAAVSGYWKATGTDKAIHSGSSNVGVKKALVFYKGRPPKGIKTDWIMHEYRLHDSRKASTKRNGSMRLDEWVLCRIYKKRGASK
To be noted: protein: recombinant; tags: GST; chain copies: 2; dsDNA, one strand shown. The essentials:
as §1

For test [10], the target named is T8, GST-NST2(1-184) (Arabidopsis thaliana, UniProt Q9M274 1-184).
T8 sequence: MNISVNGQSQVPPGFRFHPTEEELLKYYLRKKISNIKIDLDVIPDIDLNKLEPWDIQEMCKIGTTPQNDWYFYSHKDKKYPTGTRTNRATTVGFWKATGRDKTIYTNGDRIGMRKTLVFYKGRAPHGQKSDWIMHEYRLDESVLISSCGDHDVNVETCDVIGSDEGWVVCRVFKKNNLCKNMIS
To be noted: protein: recombinant; tags: GST; chain copies: 2; dsDNA, one strand shown. The essentials:
as §1

Test [11] deals with T9, GST-ANAC055(1-171) (Arabidopsis thaliana, UniProt Q9LDY8 1-171).
T9 sequence: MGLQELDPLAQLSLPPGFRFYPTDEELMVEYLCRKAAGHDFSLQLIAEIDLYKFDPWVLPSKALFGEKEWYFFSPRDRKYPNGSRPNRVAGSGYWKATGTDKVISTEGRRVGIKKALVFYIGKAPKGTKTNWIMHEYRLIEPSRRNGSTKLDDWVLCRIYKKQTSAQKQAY
The note with it: protein: recombinant; tags: GST; chain copies: 2; dsDNA, one strand shown. The essentials:
as §1

GST-NTL6(1-168), sequence (Q9SCK6 1-168): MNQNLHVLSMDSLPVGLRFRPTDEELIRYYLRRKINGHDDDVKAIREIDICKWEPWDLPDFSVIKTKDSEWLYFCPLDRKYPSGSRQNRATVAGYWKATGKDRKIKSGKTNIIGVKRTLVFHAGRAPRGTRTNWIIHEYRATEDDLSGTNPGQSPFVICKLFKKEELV

As for TAGGGAAA, the binding signal in [1] amounted to 0.106 E-score; in test [2], 0.177 E-score; in [3], 0.0861 E-score; in [4] it was 0.088 E-score; in test [5] it was 0.115 E-score; in test [6], 0.438 E-score. Besides, the binding signal in [7] was 0.0953 E-score.
Take ACTGACCT: the binding signal in test [6] was 0.109 E-score; in [7] it was 0.0503 E-score; in test [8], 0.407 E-score.
For the sequence AGTCAGAA, the binding signal in test [5] stood at 0.0656 E-score; in test [9], 0.0823 E-score; in [10] it was 0.119 E-score; in test [7], 0.101 E-score; in test [8], 0.416 E-score.
As for AAAGTCAA, the binding signal in test [2] came to 0.0854 E-score; in [11] it was 0.0717 E-score; in test [4], 0.118 E-score; in test [10] it was 0.0787 E-score; in test [7], 0.118 E-score; in test [8], 0.49 E-score.
GAAGTAAC: the binding signal in test [1] stood at 0.249 E-score; in [2] it was 0.381 E-score; in [11], 0.106 E-score; in [4], 0.0921 E-score; in test [5], 0.325 E-score; in test [10] it was 0.301 E-score. The binding signal in test [6] came to 0.413 E-score; in test [7], 0.333 E-score.
Regarding AAGGGTCA, the binding signal came out at 0.0797 E-score in test [2], 0.0922 E-score in test [7] and 0.409 E-score in test [8].
With AAGTCAAT, the binding signal in test [2] came out at 0.118 E-score; in test [4] it was 0.126 E-score; in test [5] it was 0.119 E-score; in test [7] it was 0.0507 E-score; in [8], 0.481 E-score.
Regarding AAGGAAGC, the binding signal was 0.219 E-score in test [1]; 0.43 E-score in [2]; 0.0894 E-score in [11]; 0.13 E-score in test [5]; 0.185 E-score in test [10]; 0.188 E-score in test [6]. Moreover, in test [7], the binding signal stood at 0.175 E-score.
GCGTCAAC: the binding signal in test [1] was found to be 0.119 E-score; in test [3] it was 0.0778 E-score; in [5] it was 0.109 E-score; in test [10], 0.0734 E-score; in [7], 0.192 E-score; in test [8], 0.443 E-score.
As to CGAAGGAA, the binding signal was 0.176 E-score in test [1]; 0.473 E-score in test [2]; 0.0644 E-score in [11]; 0.057 E-score in test [4]; 0.0784 E-score in test [5]; 0.0729 E-score in test [9]. Besides, the binding signal in test [10] came to 0.17 E-score; in test [6], 0.459 E-score; in test [7] it was 0.3 E-score.

These data come from paper PMC4081100, “A DNA-binding-site landscape and regulatory network analysis for NAC transcription factors in Arabidopsis thaliana”.
